The whole screen tested about 68,000 compounds, of which about 2,700 (4%) showed an effect of 50% or more. The list comes from a sample in which strong results are over-represented; it also holds similar structures and randomly drawn compounds.
Test system: Plasmodium berghei
Experiment: Screen against P. berghei liver stage (PbLuc), transformed with Luciferase, at 2uM
Assay type: functional, HepG2
Details: tested at 2 uM

Going from `O=C1CN(Cc2ccc3ccccc3n2)CCN1C1CCCC1` to `O=C1NCCN1C1CCN(Cc2nc(-c3ccccc3)no2)CC1`, the INHIBITION rises from -34.37% to 64.16%.

Compared with `CNC(=O)NCC(=O)N1CCCC1Cc1cccc(F)c1` (configuration not stated), `Cc1cnn(CC2CCCN2C(=O)c2ccc3[nH]c(=O)[nH]c3c2)c1` (configuration not stated) is lower in INHIBITION: 41.21% for the first, -73.25% for the second.

Going from `CNc1nc(C(=O)N2CCN(c3cc(C)nc(C)c3)CC2)cs1` to `Cc1ccc(NC2CCN(C(=O)CCc3nccs3)CC2)nn1`, the INHIBITION falls from 7.64% to 3.06%.

Going from `c1cc(-c2nnn3c2COC(CNCc2nccs2)C3)ccn1` (configuration not stated) to `CC(C)c1nc(C2CCCN2c2cnc3ccccc3n2)no1` (configuration not stated), the INHIBITION falls from 16.87% to 1.41%.

First: O=C(c1cccc(OC2CCCC2)c1)N1CCCC(n2cncn2)C1 (configuration not stated)
Second: COc1ccc2cc(C(=O)N3CCCCC3Cn3cccn3)[nH]c2c1 (configuration not stated)
The INHIBITION of the first is higher: 27.55% for the first, -28.85% for the second.

First: Cc1nsc(NC(=O)N2CCC(C(C)(C)O)CC2)n1
Second: Cc1cccc(N2CCC(NC(=O)CCCc3cccs3)CC2)n1
The INHIBITION of the first is higher: -0.55% for the first, -52.85% for the second.

Compared with `CN1CCN(C(=O)c2cn(Cc3ccccc3)c3ncccc23)CC1`, `CN1CCN(CCn2cnc3c(F)cccc3c2=O)CC1` is lower in INHIBITION: 46.61% for the first, 30.42% for the second.

Compared with `CC(C)Cn1cc(C(=O)NC2CCS(=O)(=O)C2)c2ccccc2c1=O` (configuration not stated), `CC(C)CNC(=O)[C@H]1CCS(=O)(=O)[C@@H]2CN(Cc3ccc(Cl)cc3)C[C@H]12` is higher in INHIBITION: -70.1% for the first, 8.13% for the second.

Going from `O=C(C1CCOCC1)N1CCC2(CC1)CN(c1ccsc1)C(=O)CO2` to `CC1CCN(C(=O)[C@H]2C[C@@H]3CCN(CC4CCOCC4)C[C@@H]3O2)CC1`, the INHIBITION falls from -17.15% to -21.33%.

Going from `CS(=O)(=O)Cc1ccc(NC(=O)c2cccnc2)cc1F` to `Cn1cccc1C(=O)N1CCc2c(CNS(C)(=O)=O)cncc2C1`, the INHIBITION rises from -35.1% to 6.66%.

Compared with `NC1CCc2nc(-c3cccnc3)nc(Nc3ccc(F)cc3)c2C1` (configuration not stated), `O=C1NCCN1C1CCN(Cc2nc(-c3ccc(F)cc3)no2)CC1` is higher in INHIBITION: -13.75% for the first, 21.39% for the second.

Going from `CCc1nc(C2CCCN2CCCS(N)(=O)=O)no1` (configuration not stated) to `CCc1nc(C2CCCN2CCCSC)no1` (configuration not stated), the INHIBITION rises from 22.29% to 55.92%.

Compared with `CSCCCN1CCCC1c1noc(C)n1` (configuration not stated), `Cc1nc(C2CCCN2Cc2ccon2)no1` (configuration not stated) is higher in INHIBITION: -8.84% for the first, 1.63% for the second.

Compared with `Cn1ccc(CN2CCC(CC(=O)N3CCCC3)CC2)cc1=O`, `CC[C@H]1CN(C(=O)c2cnc(CN3CCCC3)s2)CC[C@@]1(C)O` is lower in INHIBITION: 14.5% for the first, -47.18% for the second.

Going from `CCc1nc(C2CCCN2C(=O)CCc2c(C)noc2Cl)no1` (configuration not stated) to `CCc1nc(C2CCCN2C(=O)CCc2nc(C(C)(C)C)no2)no1` (configuration not stated), the INHIBITION falls from 51.94% to 44.43%.

First: CCc1nc(C2CCCN2C(=O)c2ccc(N3CCCC3)nn2)no1 (configuration not stated)
Second: CCc1nc(C2CCCN2C(=O)c2ccc(N(C)C)nn2)no1 (configuration not stated)
The INHIBITION of the first is higher: 63.46% for the first, 5.91% for the second.

Compared with `CCc1nc(C2CCCN2C(=O)c2c[nH]c(C)n2)no1` (configuration not stated), `CCc1nc(C2CCCN2C(=O)c2ccc3c(c2)COC3)no1` (configuration not stated) is higher in INHIBITION: -72.93% for the first, 16.18% for the second.

Compared with `CCc1nc(C2CCCN2C(=O)CCc2nc(C3CC3)no2)no1` (configuration not stated), `CCc1nc(C2CCCN2Cc2nnc(C3CCC3)o2)no1` (configuration not stated) is higher in INHIBITION: -25.46% for the first, 16.26% for the second.

First: CCn1cc(-c2cc(-c3ccn(C)c3)nc(N)c2C#N)cc1C#N
Second: COc1ccc2cc(C(=O)N3CCCC3Cn3cc(C)cn3)[nH]c2c1 (configuration not stated)
The INHIBITION of the first is lower: 17.19% for the first, 53.98% for the second.

First: Cc1cnn(CC2CCCN2C(=O)c2cc3ccccc3[nH]2)c1 (configuration not stated)
Second: Cc1cnn(CC2CCCN2C(=O)c2ccc3[nH]nnc3c2)c1 (configuration not stated)
The INHIBITION of the first is lower: -20.11% for the first, 53.72% for the second.

Compared with `Cc1cnn(CC2CCCCN2C(=O)c2ccc3[nH]nnc3c2)c1` (configuration not stated), `CC(C)c1nc(C2CCCN2CC(=O)N2CCc3ccccc32)no1` (configuration not stated) is lower in INHIBITION: 39.32% for the first, 30.91% for the second.

First: COCc1nc(C(=O)NS(=O)(=O)c2c(C)c(C)cc(C)c2C)cs1
Second: COc1cc(C(=O)N(C)Cc2nccn2CC(F)(F)F)ccc1C
The INHIBITION of the first is higher: 18.85% for the first, -5.68% for the second.

First: O=C(c1cn2ccsc2n1)N1CCN(CC2CC2)[C@@H]2CS(=O)(=O)C[C@@H]21
Second: Cc1ocnc1C(=O)N1CCCC1c1ccc(C(=O)N2CCSCC2)s1 (configuration not stated)
The INHIBITION of the first is lower: -18.12% for the first, 9.31% for the second.

Compared with `CC(C)(C)NC(=O)c1cccc(CN2CCS(=O)(=O)CC2)c1`, `CCc1cccc(N2CCC(NC(=O)C3CCCO3)CC2)c1` (configuration not stated) is higher in INHIBITION: 12.32% for the first, 22.53% for the second.

Compared with `CCc1cccnc1NCc1cnc(N2CCOCC2)nc1`, `O=c1c2cccc(F)c2ncn1CCN1CCOCC1` is higher in INHIBITION: -20.29% for the first, 25.37% for the second.

First: O=C(Cc1ccc(F)cc1)NCCNS(=O)(=O)C1CCCC1
Second: O=C1CC(NS(=O)(=O)N2CCOCC2)CN1Cc1ccc(F)cc1 (configuration not stated)
The INHIBITION of the first is lower: -36.61% for the first, 57.75% for the second.

Going from `Cc1n[nH]c(C2CN(Cc3nnc(C4CC4)n3C)CCO2)n1` (configuration not stated) to `CCc1n[nH]c(C2CN(Cc3nnc(C4CC4)n3C)CCO2)n1` (configuration not stated), the INHIBITION rises from -82.49% to 51.32%.

Compared with `CCCc1n[nH]c(C2CN(Cc3nnc(C4CC4)n3C)CCO2)n1` (configuration not stated), `CC(=O)N(Cc1noc(C2CC2)n1)C1CCN(Cc2nccn2C)C1` (configuration not stated) is lower in INHIBITION: 30.05% for the first, -27.69% for the second.

Compared with `COCCOC1CCN(C(C(=O)O)c2c(Cl)cccc2OC)CC1` (configuration not stated), `COc1cccc2c(=O)n(C3CCNCC3)cnc12` is higher in INHIBITION: -17.86% for the first, 24.6% for the second.

Going from `Cc1cc(=O)[nH]c(=O)n1-c1cccc(Cl)c1Cl` to `Cc1nnc(CN(C)CCOc2cccc(Cl)c2)o1`, the INHIBITION rises from -12.39% to 70.83%.

First: Cc1ccc(-c2noc(CN3CCC(N4CCNC4=O)CC3)n2)cc1
Second: CC(C)c1nc(C2CCCN2CC(=O)N2CCNC2=O)no1 (configuration not stated)
The INHIBITION of the first is lower: 9.17% for the first, 57.33% for the second.

Going from `O=C1CC(NS(=O)(=O)N2CCOCC2)CN1Cc1ccccc1` (configuration not stated) to `O=C1CC(NS(=O)(=O)N2CCOCC2)CN1CCc1ccccc1` (configuration not stated), the INHIBITION rises from 21.22% to 43.44%.

Going from `COCCCNC(=O)CN(C)C(=O)c1ccc(-n2cccc2)cc1O` to `CN(Cc1nccn1CC(F)(F)F)C(=O)c1cccc(N(C)C)c1`, the INHIBITION rises from -44.96% to 27.53%.

Compared with `CC(C)C(=O)N1CCN(Cc2ccccn2)CC2(CC(=O)N(C)C2)C1` (configuration not stated), `O=C(Cc1ccccn1)N1CCN(CC2CC2)c2ncccc2C1` is lower in INHIBITION: 31.5% for the first, 16.87% for the second.

Compared with `COc1ccc(C2(NCc3c(C)nc4c(C)cccn34)CCCC2)cc1`, `COc1cccc2c(=O)n(Cc3cccnc3)cnc12` is lower in INHIBITION: -43.11% for the first, -66.95% for the second.

Compared with `CCc1cc(NC2CCOCC2)n2nc(C)c(C)c2n1`, `Cc1cnc(CN2CCCC2c2noc(C(C)C)n2)cn1` (configuration not stated) is higher in INHIBITION: -35.61% for the first, 13.86% for the second.

Compared with `Cn1nccc1CCNC(=O)[C@H]1CNC[C@H](C(=O)N2CCCC2)C1`, `NC(=O)CN1CCCN(C(=O)Cc2ccc(Br)cc2)CC1` is lower in INHIBITION: 27.73% for the first, 11.24% for the second.

First: CNc1ncc(-c2csc(NC(=O)C[C@H]3COCCN3)n2)cn1
Second: CC(C)Nc1ncc(-c2csc(NC(=O)C[C@H]3COCCN3)n2)cn1
The INHIBITION of the first is lower: 12.21% for the first, 22.1% for the second.

Compared with `Nc1ncc(-c2csc(NC(=O)C[C@H]3COCCN3)n2)cn1`, `Cc1cc(NC(=O)CN2CCCC2c2noc(C(C)C)n2)no1` (configuration not stated) is lower in INHIBITION: 62.99% for the first, 21.12% for the second.

Going from `CC(C)c1nc(C2CCCN2Cc2nnc(C3CCC3)o2)no1` (configuration not stated) to `C1CC(c2nnc(CN3CCCC3c3noc(C4CC4)n3)o2)C1` (configuration not stated), the INHIBITION falls from 53.33% to 21.43%.

First: CC(C)c1nc(C2CCCN2c2cnc3cc(F)c(F)cc3n2)no1 (configuration not stated)
Second: CC(C)c1nc(C2CCCN2c2ccnc(C3CCCC3)n2)no1 (configuration not stated)
The INHIBITION of the first is higher: 55.43% for the first, 14.92% for the second.

Compared with `CC(C)c1nc(C2CCCN2Cc2ccccc2C#N)no1` (configuration not stated), `CC(C)c1nc(C2CCCN2Cc2ccncc2Cl)no1` (configuration not stated) is higher in INHIBITION: -17.71% for the first, 60.09% for the second.

Compared with `CC(C)c1nc(C2CCCN2Cc2ccon2)no1` (configuration not stated), `CC(C)c1nc(C2CCCN2Cc2ccno2)no1` (configuration not stated) is lower in INHIBITION: 56.02% for the first, -9.3% for the second.

Going from `CNc1cncc(C2CCCN2S(=O)(=O)c2ccccc2F)n1` (configuration not stated) to `CC(C)N1CCN(CCn2cnc3c(F)cccc3c2=O)CC1`, the INHIBITION falls from 29.89% to -13.34%.

Compared with `COc1ncccc1CN1CCC2(CC1)CC(OCC1CC1)CO2` (configuration not stated), `OC1(CN2CCOC(Cn3cccn3)C2)CCCCC1` (configuration not stated) is higher in INHIBITION: -23.93% for the first, -1.88% for the second.

Going from `Cc1nn(Cc2ccc(C(=O)NCCCN3CCOCC3)o2)c(C)c1Cl` to `O=c1c2cccc(F)c2ncn1CCN1CCNCC1`, the INHIBITION rises from 32.66% to 65.76%.

First: Cn1ncc(N2CCOC(CCNC(=O)NC(C)(C)C)C2)cc1=O (configuration not stated)
Second: Cc1csc2c(=O)n(CCN3CCNCC3)cnc12
The INHIBITION of the first is higher: 39.32% for the first, 23.68% for the second.

Compared with `Cc1nnc(CN(C)CCCOc2cccc(Cl)c2)o1`, `CN(CCOc1cccc(Cl)c1)Cc1nnc(C(C)(C)C)o1` is higher in INHIBITION: -33.74% for the first, -19% for the second.

First: CS(=O)(=O)N(Cc1ccon1)c1ccc2c(c1)OCO2
Second: CN(Cc1nccn1CC(F)(F)F)C(=O)c1ccc(F)c(F)c1
The INHIBITION of the first is higher: 37.25% for the first, 32.57% for the second.

`O=c1c2cccc(C(F)(F)F)c2ncn1CCN1CCNCC1` and `COc1cccc2c(=O)n(CCN3CCNCC3)cnc12` are the same in INHIBITION: 50.61% for the first, 50.61% for the second.

Going from `CN(Cc1nccn1CC(F)(F)F)C(=O)c1ccc(F)cc1F` to `Cc1ccc(C(=O)N(C)Cc2nccn2CC(F)(F)F)cn1`, the INHIBITION falls from 73.96% to -4.59%.

First: CCOc1ccc(C(=O)N(C)Cc2nccn2CC(F)(F)F)cc1
Second: COCC(=O)NC(C)Cc1cccc(Cl)c1 (configuration not stated)
The INHIBITION of the first is higher: 52.57% for the first, -20.82% for the second.

First: Cc1ccc([C@@H]2CN(S(=O)(=O)N3CCC(C)CC3)C[C@H]2N(C)C)cc1
Second: Cc1ccc([C@@H]2CN(S(=O)(=O)N(C)C)C[C@H]2N(C)C)cc1
The INHIBITION of the first is higher: 65.1% for the first, 28.49% for the second.

Work on `Cc1ccc([C@@H]2CN(S(=O)(=O)C(C)C)C[C@H]2N(C)C)cc1` yielded an INHIBITION of 4.47%.

Source: ChEMBL document CHEMBL4513216, “Probing the Open Global Health Chemical Diversity Library for Multistage-Active Starting Points for Next-Generation Antimalarials” (ACS Infect Dis, 2020)
